Sequences and labels used below:
B1: ENSMUSG00000061578.598|Ksr2 (ssRNA)
RNA: GGGAGUUCUACAGUCCGACGAUCGCUUCGAUAUCCGCAUGCUAUAAAAUAUGAUUCAGGCAAAUUCAAUGCAACUCAAAAUUUCCACCAAUCCCAUAUUGUCCCUAGCAAUGACAAAAUUAUUUGCAAGACAGACCCUGUGACCUGUAGAGGCAAAAUAUAUGGUGGCUUGCCUGGCUGGCCUGUGAUAUAGUGGACUGUCUUAGUGAUCGGACUUCAGGGAGCAACCUAUAGGAAAUGCAAAGGCUUAGAGGGGACGGACAGCUCCCUGACCCUGGAUGGCCAGGAAUGGUGCUAGCUAGGGCUCUUGCGGUCGCACUAGUGUGGAAUUCUCGGGUGUCAAGG
B2: ENSMUSG00000031028.646|Tub (ssRNA)
RNA: GGGAGUUCUACAGUCCGACGAUCGCUUCGAUAUCCGCAUGCUACCCCACUGAGGUCCAGGUAGAGCAGAUGAGGCUGAAAUGUAGAGUGUUCUAUAGAGCAUCUCAGUAGCAUAGAAGGAGAAGCCCAGCUCCAACCUCCUGGACCCCAUACUGGUGACCAGCUUGGUGAGGACAGGCAAAAUUUCUCUAGCUGAGAGCACACUUAGCCAGUUUUCACGCCUAGAACAUAUAUGUCGAUUUGCACAUGAUUGUCUUUUCCUAUUUUGGAGUGGUCAGACAUUUUAUUUUUGUUCAAAAUUAUCCUCUUGCGGUCGCACUAGUGUGGAAUUCUCGGGUGUCAAGG
B3: ENSMUSG00000031028.671|Tub (ssRNA)
RNA: GGGAGUUCUACAGUCCGACGAUCGCUUCGAUAUCCGCAUGCUAGAGAGCACACUUAGCCAGUUUUCACGCCUAGAACAUAUAUGUCGAUUUGCACAUGAUUGUCUUUUCCUAUUUUGGAGUGGUCAGACAUUUUAUUUUUGUUCAAAAUUAUCUGGAGUUUUAGACAAACUUGCAAAACUGUGCUUUUAUUAAGUGACUUUUUGAAUAAACUUUUUGGUAUUCUGAAGCAAAUGUAUUUAUUUAUUGGUAUGUGCAAUGACAAACUUGGUAUUUUCCCAUAAUGACAUUAUGUAUGUUGUAGACUCUUGCGGUCGCACUAGUGUGGAAUUCUCGGGUGUCAAGG
B4: ENSMUSG00000029636.275|Wasf3|21:26 (ssRNA)
RNA: GGGAGUUCUACAGUCCGACGAUCGCUUCGAUAUCCGCAUGCUAUCCCUACGCCCUGCUUUGGCCACACACUGAGUGCUCUGUGCUGCGCCAUGGCCAUCCUGGAGCCUGCGCACACGUGGCCGCUGCUGUGACUCGCUGUCCUUGGUAAUUGGUGAGAGGCUUUUUCUUUCUUUCUCAGUUCUGCUUUUCCACACUGAGACCCACCAUGUUGACAUCAUCCUCGCGACGUUGACAUUUGAGCCUUUUGUUCUGUCUCCCAUGUGCCCUGUAGAACCCAGCACUCAUGUUUGGCAAAACUUUUUCUCUUGCGGUCGCACUAGUGUGGAAUUCUCGGGUGUCAAGG
B5: ENSMUSG00000061578.898|Ksr2 (ssRNA)
RNA: GGGAGUUCUACAGUCCGACGAUCGCUUCGAUAUCCGCAUGCUAGACACUACCCAAACCCUAGCACUCUCCCAGUGACUCUCCUAUGAGUACAUAUGCCAUCCUGCUUCCUUUGUGGCAAAACCCUGGGUCACCCAGAGACAGAUUUCCCAGAAUCCCUGGGCCACUUCUCAAUUCUACCCAUGACAGACAUGUCCCAUCCAUGAGCCCAGAUAGUCAAAGACUUCAGCACAAGGGUGUUUAGAGUAGGCAGUGUGGAAGUAUCAAUAAGGUUAUUGAGAUGAGGAUUUAGAAAGAUCCAUGUACUCUUGCGGUCGCACUAGUGUGGAAUUCUCGGGUGUCAAGG
B6: ENSMUSG00000042529.46|Kcnj12|142:149 (ssRNA)
RNA: GGGAGUUCUACAGUCCGACGAUCGCUUCGAUAUCCGCAUGCUAGGCCAAAAUGACUGGCUCACGGCCUCGGAGGCUGAUGUAUACCCAUGGGCAAGGAGGUGACUUCUUGGGGUAGGGUUGCUCAGGAGUUAGGGACUCUGCUGGAGGCCUUAGGUGCAGGUCCCAGCCCCGGUGGGAGGAGGCACACAUACUACACUUCAUUGGUUUUUAACUUGGGCAAGACUGUUUACAAACAAAAACAAACAAACAAACAAUCAAAAAAAAAACCCACCCCACAAAACACAAGAAAACAUUAACAGGUGCUCUUGCGGUCGCACUAGUGUGGAAUUCUCGGGUGUCAAGG
B7: ENSMUSG00000031028.261|Tub (ssRNA)
RNA: GGGAGUUCUACAGUCCGACGAUCGCUUCGAUAUCCGCAUGCUACCAGAGGGAAGCAAAGAGCAUUUAGACAUUGCUUUUUGCUUUGAAAUAGAUAUGUUUGGAAACGCUAAGUAGAAGUUUAAAAAGUAGAGUCAUGUAGAGUCAUGCUUUGAAUAUGUGGGUCAUGCUUUAGAUAUGAAGAGGCUAUGCAGGUAAGGAGGCUGGAUUGAUGUAAAUGGAAGUAGUACUUUAAGAAAGCUCUAGAUUUCCCAGGUUGGACACUCGACGAAAGGCACACCUGCUGCAGCAGGUUCUGACACACCCUCUUGCGGUCGCACUAGUGUGGAAUUCUCGGGUGUCAAGG
B8: ENSMUSG00000043670.150|Diras1|4:8;157:162;227:231 (ssRNA)
RNA: GGGAGUUCUACAGUCCGACGAUCGCUUCGAUAUCCGCAUGCUAGGACACACGAGUGGCUGCCUGGACACUGCCCACCUGGACACCAGCCUUCUGCUGAGAUAGAGACCUUGGCACAGUGGCACCUCGACAGCCACCCCGACUGGGGGUUUGGGGUGCUGAGGGUGGGGUGCCCAGCUGAGAGUCUAUCAGCAAAGUCCCACACACCGGUGAUAGGACUAGUGGCUGCUGCCCUAGGGCUCUGACAGAAUCUGAGCCUCUUUGCUGGUCAACACAACUCUGGAGACUGUCCCCCAUGUCUGCCCCUCUUGCGGUCGCACUAGUGUGGAAUUCUCGGGUGUCAAGG
B9: ENSMUSG00000034801.46|Sos2 (ssRNA)
RNA: GGGAGUUCUACAGUCCGACGAUCGCUUCGAUAUCCGCAUGCUACCACCCGCCACUGUAUAGACUGCCUCUGCUGGAAAAUGCAGAAACUCCUCAAUGACCUUGGCCAUAUGUAGUCAUUGACACUGGAAUAGUAUUUGUAAAGGUUUUUAAUUUAUUCAAAAAGACAUAGUAUUUUAGUACUUUUUACAGAAAUGCUACUGAUUAAAUAAGCUCUUAAGAAUUAGUAAACUUGUUGGAUGGCAGUGGCCCACAGCUGUAAUCCCAGCACCCUGGUUGCAGGGGCAGGUGGGCUUCAGGGUUUGCUCUUGCGGUCGCACUAGUGUGGAAUUCUCGGGUGUCAAGG

Over roughly 9,900 sequences, “r (bound/input frequency ratio)” has its median near 0.7; the highest 2% begin near 6.5. The sample as a whole holds a higher share of the highest values than the screen did.

Sequence of TDP-43 (Q13148 whole entry): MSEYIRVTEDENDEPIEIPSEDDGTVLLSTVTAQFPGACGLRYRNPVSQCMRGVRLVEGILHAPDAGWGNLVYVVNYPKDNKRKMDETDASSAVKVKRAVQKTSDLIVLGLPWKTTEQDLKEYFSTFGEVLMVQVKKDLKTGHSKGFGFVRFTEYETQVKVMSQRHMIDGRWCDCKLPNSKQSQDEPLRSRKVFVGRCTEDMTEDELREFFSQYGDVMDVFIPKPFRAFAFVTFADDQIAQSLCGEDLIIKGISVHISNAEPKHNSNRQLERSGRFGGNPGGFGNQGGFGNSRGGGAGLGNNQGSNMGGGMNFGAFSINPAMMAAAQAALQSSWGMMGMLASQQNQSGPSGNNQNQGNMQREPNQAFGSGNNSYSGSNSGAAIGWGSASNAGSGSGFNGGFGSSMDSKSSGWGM

The target of this experiment is TDP-43 (Homo sapiens, UniProt Q13148 1-414). The experiment is described as follows: RNA Bind-n-Seq with designed 260-mer pool; 25 mM Tris-HCl, 150 mM KCl, 3 mM MgCl2, BSA (printed 500 mg/mL), 20 units/mL SUPERase IN; pH not stated; 500 nM RNA pool, 1 h, 4 C; TDP-43 5, 50, 500 nM; high values mean tight binding. Particulars: protein: recombinant; tags: SBP (GST cleaved off with PreScission; pGEX-GST-SBP). The gist of the method:
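Recombinant SBP-tagged TDP-43 at 5, 50 or 500 nM was captured on streptavidin beads, then incubated 1 h at 4 °C with 500 nM of an in vitro-transcribed 260-nt 3′ UTR oligo pool in 25 mM Tris-HCl, 150 mM KCl, 3 mM MgCl2, BSA and SUPERase IN. Bound RNA was washed, eluted with biotin, reverse transcribed, PCR-amplified and sequenced. Binding is R, each oligo's mapped-read-normalized abundance in the bound sample divided by its abundance in input. Duplicates used two independent protein batches.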
Consider B1, for which the binding signal is 0.515 R (bound/input frequency ratio).
With B2 the figure was 0.442 R (bound/input frequency ratio); with B3, 0.247 R (bound/input frequency ratio).
To B4 belongs 1.01 R (bound/input frequency ratio); to B5, 0.362 R (bound/input frequency ratio).
B6: the binding signal is 0.514 R (bound/input frequency ratio).
To B7 belongs 2.37 R (bound/input frequency ratio).
Take B8: the binding signal was 1 R (bound/input frequency ratio).
Take B9: the binding signal is 0.116 R (bound/input frequency ratio).

The values above are taken from paper PMC12864922, “TDP-43 directly inhibits mRNA accumulation in neurites through modulation of mRNA stability”.
